Assay outcomes from PubChem BioAssay.
ClpP mod: qHTS Assay for Activators of ClpP; 1.9% of 340,000 active; Potency, µM (highest dose often 57.5 µM), for inactives: top-dose activity change, negative = active; purified B. subtilis ClpP, FRET peptide cleavage, 20 min; AID 651965, 2013; active means well fitted falling curve with a large enough effect; inconclusive means small, poorly fitted or top-dose-only effect; inactive means no such curve, though single readings can be large or run the other way; further: the source files actives as falling curves though it sought activators and does not explain the sign; nearly all actives have a fitted effect of over 65% in size
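FRET quenching reversal measured ClpP activation: 10 microg/mL B. subtilis ClpP at pH 8 with the FRET-FV decapeptide, read at 430 nm after 320 nm excitation. The 20-min minus 0-min signal was scaled between DMSO/no-enzyme wells and ADEP (5.8 microM final).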
TDP1 cell noCPT: qHTS for Inhibitors of human tyrosyl-DNA phosphodiesterase 1 (TDP1): qHTS in cells in absence of CPT; 15% of 420,000 active; DT40 Tdp1-/- hTDP1 cells, no CPT, ATP luminescence, 48 h; Potency, µM (top dose mostly 46.2 µM), for inactives: top-dose activity change, negative = growth inhibition, hits mostly inhibitors; AID 686978, 2013; further: on the % scale 0 is the no-effect control and ±100 the full control effect; nearly all actives have a fitted effect of over 55% in size
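Growth kinetics read by CellTiter-Glo luminescence after ≥48 hr at 37 °C. Cells: DT40 Tdp1-/- stably carrying human TDP1, 400 per well, compound exposure in the absence of CPT (DMSO vehicle).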
TDP1 cell CPT: qHTS for Inhibitors of human tyrosyl-DNA phosphodiesterase 1 (TDP1): qHTS in cells in presence of CPT; AID 686979, 2013; Potency, µM (titrated, usually from 46.2 µM), inactives show top-dose activity change, negative = growth inhibition, actives largely listed as inhibitors; 12% of 420,000 active; chicken DT40 Tdp1-/-;hTDP1 cells + 20 nM CPT, ATP luminescence, 48 h; further: on the % scale 0 is the no-effect control and ±100 the full control effect; nearly all actives have a fitted effect of over 55% in size
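Chicken DT40 Tdp1-/- cells complemented with human TDP1, 400 cells/well, exposed to compounds plus 20 nM camptothecin for at least 48 h at 37 C; viability read as ATP content by CellTiter-Glo luminescence.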
TDP1 inh: qHTS Assay for Inhibitors of Tyrosyl-DNA Phosphodiesterase (TDP1); recombinant TDP1, AlphaScreen DNA substrate cleavage; Potency, µM (top dose mostly 130 µM), inactives show top-dose activity change, negative = inhibition, hits mostly inhibitors; 0.28% of 350,000 active; further: on the % scale 0 is the no-effect control and ±100 the full control effect; nearly all actives have a fitted effect of over 40% in size
Target sequence (Q9NUW8 whole entry, looked up): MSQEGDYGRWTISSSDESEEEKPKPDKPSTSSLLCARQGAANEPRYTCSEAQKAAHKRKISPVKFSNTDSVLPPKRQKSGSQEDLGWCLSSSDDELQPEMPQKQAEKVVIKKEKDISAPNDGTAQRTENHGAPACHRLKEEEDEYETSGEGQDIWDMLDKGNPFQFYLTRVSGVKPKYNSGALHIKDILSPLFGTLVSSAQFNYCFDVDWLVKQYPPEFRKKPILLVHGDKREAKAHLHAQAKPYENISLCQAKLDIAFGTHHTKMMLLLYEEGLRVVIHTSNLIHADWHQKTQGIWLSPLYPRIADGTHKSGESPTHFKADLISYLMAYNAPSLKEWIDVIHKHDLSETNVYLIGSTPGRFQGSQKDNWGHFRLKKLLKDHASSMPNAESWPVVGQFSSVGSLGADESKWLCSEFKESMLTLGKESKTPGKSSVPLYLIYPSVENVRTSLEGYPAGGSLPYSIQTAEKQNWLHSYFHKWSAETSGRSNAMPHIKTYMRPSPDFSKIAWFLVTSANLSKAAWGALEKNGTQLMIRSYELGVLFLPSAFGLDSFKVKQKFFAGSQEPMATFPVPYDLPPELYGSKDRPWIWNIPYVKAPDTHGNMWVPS
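Here, a 5' biotin and 3' phosphotyrosine-FITC DNA oligonucleotide reports Tdp1 activity: intact substrate bridges AlphaScreen beads, while cleavage leaves a 3' phosphate and drops signal. All incubations at room temperature.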
The depositor's hits bear a star; u = inconclusive; x = not tested or not shown; [ ] = remark or other dose. A selection: hits, their analogues and other compounds. The true share with any hit is near 17%. Unless noted, the call rests on the fitted dose curve; in most records, active means well fitted curve in the direction sought with a large enough effect; inconclusive means small, poorly fitted or top-dose-only effect, or another doubt; inactive means no such curve, though single readings can be large; an effect the other way counts as inactive or inconclusive. Potency means the concentration at half of the fitted maximal effect.

SMILES | ClpP mod | TDP1 cell noCPT | TDP1 cell CPT | TDP1 inh
CCc1ccc(C2c3c(oc4ccc(F)cc4c3=O)C(=O)N2CCc2ccc(OC)cc2)cc1 (configuration not stated) | 2% | u | u | 4%
CCc1ccc(/C=C2\SC(=S)N(CCC(=O)N3CCN(C)CC3)C2=O)cc1 | -3% | u | -21% | -13%
O=C1C(Cl)=C(NCCc2ccccc2)C(=O)c2ccccc21 | x | 1.5µM* | 0.82µM* | x
O=C(CCC(=O)N1CCOc2ccc(Cl)cc21)NCCCN1CCN(c2ccccc2F)CC1 | 0% | 18µM* | 21µM* | x
COCC(=O)N1CCN(c2cccc(Cl)c2)CC1 | x | -12% | -23% | -3%
CCCc1cc(=O)oc2cc(OC(C)C(=O)NCCCn3ccnc3)ccc12 (configuration not stated) | 3% | 5% | -9% | 7%
Cc1cccc(NC(=O)Cn2c(=O)n(CC3CCC(C(=O)NCCc4ccccc4)CC3)c(=O)c3ccccc32)c1 (configuration not stated) | -6% | u | 18µM* | 0%[12.3 µM]
Cc1cc(OCC(=O)NCc2ccccn2)c2c(C)cc(=O)oc2c1 | 3% | 0% | 7% | 0%
CCN(CC)C(=O)c1ccc(Oc2ccc([N+](=O)[O-])cc2Cl)cc1 | x | 16µM* | u | -3%
Cc1cc(OCC(=O)NCc2cccnc2)ccc1[N+](=O)[O-] | -2% | -10% | -2% | 4%
Fc1ccc2cnc(-c3ccccc3)c(-c3ccc(C(F)(F)F)cc3)c2c1 | -12% | 18µM* | u | -10%
COc1cccc(CNC(=O)CN(C)S(=O)(=O)c2ccc3c(c2)n(C)c(=O)c(=O)n3C)c1 | -16% | 19% | 6% | 2%
COc1cccc(N2CCN(S(=O)(=O)c3ccc(-c4ccno4)cc3OC)CC2)c1 | 0% | u | u | 9%
COc1ccc(-c2cc(NCCc3ccncc3)n3ncnc3n2)cc1 | 32µM* | -20% | -27% | 7%
COC(=O)c1ccc(CSc2n[nH]c(-c3ccccc3)n2)o1 | -1% | -11% | -8% | 6%
COc1ccccc1CNc1cc(-c2ccc(C(=O)N(C)C)cc2)ncn1 | x | -9% | 1% | x
Cc1ccccc1-n1c(SCC(=O)NC(N)=O)nc2sc(-c3ccccc3)cc2c1=O | -14% | u | u | 1%
O=C(Nc1ccc(S(=O)(=O)N2CCOCC2)cc1)C1CCN(S(=O)(=O)c2ccccc2)CC1 | 1% | 16µM* | u | 4%
CCC(COC)NCc1cn(-c2ccc(OC)cc2)nc1-c1cccc(F)c1 (configuration not stated) | 4% | 23µM* | 16µM* | -3%
COc1cc(OC)cc(C(=O)Nc2cc3c(cc2N2CCCCC2)n(C)c(=O)n3C)c1 | -4% | -8% | u | 2%
Cc1nc(Nc2cnc(/C=C/c3cc(C(=O)Nc4cccc(C(F)(F)F)c4)ccc3C)cn2)cc(N2CCNCC2)n1 | 4% | 21µM* | 18µM* | x
CN1C(=O)C2(c3ccccc31)c1c(oc3ccccc3c1=O)C(=O)N2CCCO (configuration not stated) | -2% | 1% | 4% | 6%
CC1CCC2C(=O)N3C(CCC(C)[C@@H]3c3cccc(N4CCOCC4)c3)C(=O)N2C1c1cccc(N2CCOCC2)c1 (some centres not stated) | x | x | x | 10%[21 µM]
COc1cccc(N=C(N)N=C(N)N)c1 | 0% | -2% | 3% | 3%
COc1ccccc1NC(=O)c1cc2c([nH]c1=O)CC(C)(C)CC2=O | u | -2% | -1% | 5%
SMILES | ClpP mod | TDP1 cell noCPT | TDP1 cell CPT | TDP1 inh
Cc1cccc2[nH]cc(/C=C3/C=Nc4ccccc43)c12 | -9% | 4µM* | 7.9µM* | x
Nc1nnc(-c2ccncc2)s1 | u | 4% | 4% | 0%
O=C(Nc1ccc2c(c1)C(=O)NC2=O)c1cc(Cl)ccc1Cl | 32µM* | 4% | -1% | x
CC(=O)Nc1c2c3c(cccc3n(C)c1=O)C(=O)c1ccccc1-2 | 2% | -29% | -12% | 1%
COc1ccc(NC(=O)C(c2ccncc2)n2c(=O)c(-c3ccco3)nc3ccccc32)cc1 (configuration not stated) | -23% | 23µM* | u | x
O=C(CN1CCN(Cc2ccccc2Cl)C1=O)NCCCN1CCOCC1 | -3% | -10% | 1% | x
COc1cc(C2SCC(=O)N2CCN2CCCCC2)ccc1O (configuration not stated) | x | -5% | -7% | -4%
COc1ccc(Nc2nc(NC(C)(C)C)nc(N3CCOCC3)n2)c(OC)c1 | -1% | u | 21µM* | 6%
COC(=O)Cc1ccc2sc(-c3ccccc3)nc2c1 | 28µM* | -29% | -20% | -6%
CC1CCN(Cc2c(C(=O)N/N=C/c3cc(Br)ccc3O)nnn2-c2nonc2N)CC1 | x | 5.8µM* | 5.8µM* | -5%
Cn1nc(C(=O)NC2CCCN(Cc3ccccc3F)C2)c2ccccc2c1=O (configuration not stated) | 1% | u | u | 5%
O=C(Nc1ccccc1)Nc1ccc(NC(=O)c2ccccc2O)cc1 | -11% | -13% | -21% | x
Cn1c(SCC(=O)c2ccc(F)cc2)nc2cccnc21 | 1% | -30% | u | 3%
Fc1ccc(-[n+]2nc(Nc3ccccc3)sc2-c2c(Cl)cccc2Cl)cc1 | 0% | u | 18µM* | x
CCOc1cc(C=NNC(=O)N(c2ccccc2)c2ccccc2)ccc1O | -28% | 16µM* | 29µM* | x
COc1cc(C2CC(=O)Nc3cc4c(cc32)OCO4)cc(OC)c1O (configuration not stated) | 0% | u | 3% | -6%[12.3 µM]
O=C(NCc1ccncc1)C1CCCN(S(=O)(=O)c2cc(Cl)ccc2Cl)C1 (configuration not stated) | x | 16µM* | u | -4%
CN1C(=S)SC(C)(C)C1N(O)C(=O)Nc1ccc(Cl)cc1 (configuration not stated) | x | u | u | 0%
Cc1ccc(NS(=O)(=O)c2ccc(C(=O)N3CCC3)cc2)cc1 | x | u | u | 0%
CCOc1ccccc1NC(=O)Cn1c(=O)n(CCC(=O)NCc2ccc3c(c2)OCO3)c(=O)c2ccccc21 | 0% | 12µM* | u | 0%
CC1=C(C(=O)N(C)C)CC(CC(=O)NCCc2ccccn2)C(=O)N1Cc1ccc(C(C)(C)C)cc1 (configuration not stated) | 0% | -27% | u | x
COc1cccc2sc(N3CCN(C(=O)CCS(=O)(=O)c4ccc(F)cc4)CC3)nc12 | -1% | 7.3µM* | 5.8µM* | 5%
